Most compounds without a hit are left out; they make up all but 19% or so of the library.
Shiga inhibitor = Shiga toxin inhibition; inhibition, % at 38.7 µM; AID 2315; Vero cells, Shiga toxin protein synthesis inhibition reporter; 9.2% of 290,000 active; in the data active = inhibition mostly above about 28%, no sharp cut-off; inactive = mostly below about 43%; also: 0% is about no effect
AMA1 RON2 block = AMA1-RON2 (P. falciparum) interaction inhibition | AlphaScreen AMA1-biotinylated RON2 peptide binding | Potency, µM (top dose mostly 58.2 µM), for the others: at the top dose activity change, negative = inhibition, hits mostly inhibitors | 0.2% of 360,000 active | AID 720542;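 also: potency is read from the fitted curve at half-maximal effect; 0% = vehicle wells and -100% = peptide control; nearly all actives have a fitted effect of over 45% in size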
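AMA1 (3D7) with his tag at 25 nM final met compounds first, then biotinylated RON2 peptide at 25 nM; detection used donor plus acceptor beads, 10 µg/mL apiece, read by AlphaScreen after 30 min at room temperature.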
Pf growth 96h = P. falciparum growth inhibition at 96 hours | Potency, µM (titrated, usually from 28.7 µM), for the others: at the highest dose activity change, negative = inhibition, usual class: inhibitors | P. falciparum luciferase reporter growth, 96 h | 6.9% of 320,000 active; also: potency is read from the fitted curve at half-maximal effect; % is scaled to controls: 0 for no effect and ±100 for the full control effect
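Infected RBCs, 2% Hct / 0.05% parasitemia final; luciferase-reporter P. falciparum; cpd 96 h, 37 C, 5% CO2; luciferase detection reagent; luminescence.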
Pf growth 48h = inhibits P. falciparum growth in the first generation, 48 h; P. falciparum luciferase growth in erythrocytes, 48 h; Potency, µM (top dose mostly 28.7 µM), for inactives: at the top dose activity change, negative = inhibition, most hits filed as inhibitors; 5.9% of 310,000 active; AID 504832; also: potency is read from the fitted curve at half-maximal effect; % is scaled to controls: 0 for no effect and ±100 for the full control effect
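Luciferase-expressing parasites in RBCs, 2% Hct / 0.1% parasitemia final; RPMI 1640 + 0.5% Albumax; 37 C, 5% CO2, one generation; luminescence read-out, lower signal = inhibition.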
SARS PLP yeast = blocks SARS-CoV papain-like protease in a yeast assay | S. cerevisiae expressing SARS-CoV PLpro, growth rescue | AID 485353 | Potency, µM (highest dose often 32.9 µM), for inactives: at the top dose activity, positive = growth rescue, hits mostly activators | 0.19% of 330,000 active; calls by dose curve; also: potency is read from the fitted curve at half-maximal effect; 0% is about no effect; nearly all actives have a fitted effect of over 55% in size
Cycloheximide cs = affects cycloheximide protein synthesis inhibition readout, counter-screen | cell reporter, cycloheximide protein synthesis inhibition counterscreen | max response, % | 12% of 300,000 active | AID 2314; in the data active = max response mostly above about 13%, no sharp cut-off; inactive = mostly below about 14%; also: read at 38.3 µM for the half of the compounds with a filed dose; 0% is about no effect
Starred values were filed as active, the others as inactive; i = inactive; u = inconclusive; x = not tested or not shown; [ ] = dose if it differs, or a comment. Unless noted, calls follow the shape of the dose curve; as a rule, active = well fitted curve in the direction sought with a large enough effect; inconclusive = small, poorly fitted or top-dose-only effect, or another doubt; inactive = no such curve, though single readings can be large; an effect the other way counts as inactive or inconclusive.

SMILES	Shiga inhibitor	AMA1 RON2 block	Pf growth 96h	Pf growth 48h	SARS PLP yeast	Cycloheximide cs
COc1ccc(-c2cccc(C3CC=CC4C3C(=O)N(Cc3ccccc3)C4c3ccc(OC)c(Cl)c3)c2)cc1 (centres undefined)	19	0%	9.3µM*	12µM*	1%	-1
Oc1ccc2ccccc2c1/C=C/c1ccc2c(Br)cc(Br)c(O)c2n1	x	33%	x	x	x	x
CCOc1ccc(NCCC(O)c2ccc(F)cc2)cc1 (centres undefined)	22	-24%	11%	-1%	1%	23*
Cc1cccc(NC(=O)c2cccc(S(=O)(=O)N(C)C3CCCCC3)c2)n1	x	130%	x	x	x	x
COc1ccc(/C=C/c2nnc(NC(=O)CSc3ccc(C)cc3)s2)cc1	94*	3%	u	17%	3%	15*
CCOC(=O)c1ccc(NC(=S)Nc2ccccc2)cc1	18	0%	34%	44%	-16%	9
CC(C)=CC(=O)Nc1nc2ccc([N+](=O)[O-])cc2s1	55*	18%	11%	u	-2%	44*
CC1(C)CC(=O)C(/C=N/n2cnc3ccccc3c2=O)=C(O)C1	5	72%	u	25%	13%	14*
COc1cc(C2C(C#N)=C(C)NC(C)=C2C#N)cc(OC)c1OC	-8	-5%	12µM*	9.3µM*	20%	-2
CNC(=S)N1CCc2cc(OC)c(OC)cc2C1	-6	10%	83%	31%	0%	-4
O=C(N1CCCC1)N1CCN(c2ncnc3c(-c4ccc(Cl)cc4)nsc23)CC1	97*	x	1.9µM*	50%	2%	34*
CCCCn1nnc(NC(=O)c2ccc([N+](=O)[O-])cc2Cl)n1	26	6%	u	32%	0%	14
CC1=C(C(=O)Nc2ccccc2)C(c2ccc(C)o2)n2c(s/c(=C/c3ccccc3)c2=O)=N1 (centres undefined)	11	6%	u	x	3%	9
CC(C(=O)O)N(c1ccccc1Cl)S(C)(=O)=O (centres undefined)	x	-4%	55%	u	1%	x
CCc1nnc(NC(=O)CCC(=O)NC2CCCc3ccccc32)s1 (centres undefined)	10	7%	-9%	-13%	-3%	-2
Brc1ccc(/C=N/Nc2ncnc3c2cnn3Cc2ccccc2)cc1	17	-7%	-4%	u	-1%	-1
COc1ccc(C2/C(=C(/O)c3ccc(Br)cc3)C(=O)C(=O)N2C)cc1 (centres undefined)	6	4%	0.93µM*	0%	1%	-2
COc1ccc(OC)c(NC(=O)CN(c2ccc(C)cc2)S(=O)(=O)c2c(C)noc2C)c1	1	-3%	1.9µM*	u	-3%	10
CCc1cccc(NC(=S)N(CCCOC(C)C)C2CCN(C(C)=O)CC2)c1	-1	0%	40%	-17%[0.00184 µM]	1%	-7
CCCC[C@]12Cc3cc(OC)c(OC)cc3C(O1)c1c(cc(-c3ccccc3)oc1=O)O2	i	x	1.5µM*	u	-3%[6.58 µM]	-1
O=C(/C=C/Nc1ccccc1C(F)(F)F)c1ccco1	59*	-16%	-9%	105%	-2%	44*
COc1ccc(C(=O)Nc2ccc(NC(=O)c3cccs3)cn2)cc1	43	u	-13%	38%	2%	20*
COc1ccccc1CNC(=O)C(=O)NCC1CCCN1S(=O)(=O)c1cccs1 (centres undefined)	x	-7%	0%	12µM*	1%	x
Cc1ccc(-c2nnc(Nc3ccc4c(c3)OCO4)c3ccccc23)cc1S(N)(=O)=O	-14	u	2.9µM*	u	21%	-4
Cn1c(-c2csc(-c3ccccc3)n2)n[nH]c1=S	25	44%	-29%	7%	2%	16*
SMILES	Shiga inhibitor	AMA1 RON2 block	Pf growth 96h	Pf growth 48h	SARS PLP yeast	Cycloheximide cs
CCOc1ccc(-c2nnc(-c3ccncc3)o2)cc1	126	18%	2.9µM*	291%	-3%	50*
CCCCNC(=O)CCC(=O)Nc1ccc2nc(N3CCC(C)CC3)cc(C)c2c1	55*	6%	u	-5%	1%	30*
O=C(COC(=O)c1ccc(Br)o1)Nc1nc2ccccc2s1	3	-2%	43%	8%	-29%	1
CCCCCCSc1ccc([C@H]2N[C@@](C)(C(=O)OC)[C@H]3C(=O)N(CC)C(=O)[C@@H]23)cc1	x	-5%	u	u	1%	x
CCCNS(=O)(=O)c1cc2c3c(c1)C(C)C(=O)N3CCC2 (centres undefined)	14	3%	32%	5%	-2%	-4
O=C(NCCc1ccc(Cl)cc1)c1ccc(Br)s1	55*	-10%	u	40%	12%	45*
Cc1cccc(CNC(=O)c2ccccc2N)c1	33	-2%	x	12%	-5%	20*
COc1cccc(Cn2cnc3c(NS(=O)(=O)c4ccc(Cl)cc4Cl)c(C)c(C)cc32)c1	-4	-2%	0%	25%	-10%	-2
Cc1cc(C(=O)N/N=C/c2ccccn2)n[nH]1	38	64%	45%	32%	0%	18*
COc1ccc(-c2c[n+](CC(=O)c3cccs3)c3n2CCC3)cc1	14	-13%	u	2.3µM*	1%	1
CCN(CC)c1ccc(N=Cc2cc(Br)ccc2O)cc1	-5	-15%	8%	u	1%	12
COc1cc(/C=N/Nc2nc(=O)[nH]nc2C)ccc1O	70*	114%	u	u	-1%	37*
CN1C(=O)N(C)C2(c3ccccc3)N(C)C(=O)NC12c1ccccc1 (centres undefined)	14	-23%	21%	-9%	-4%	-3
CN(C=[N+](C)C)c1cccc2c1C(=O)c1ccccc1C2=O	11	32µM*	-13%	9%	6%	7
CCC1S/C(=N/N=C/c2ccco2)N(Cc2ccc(F)cc2)C1=O (centres undefined)	24	-3%	u	u	-2%	12
COc1cc(C(=O)NCC(=O)N2CCN(S(=O)(=O)c3ccccc3C(F)(F)F)CC2)cc(OC)c1OC	x	-5%	x	x	4%	x
COC(=O)Cn1c(=NC(=O)c2nc3ccccc3s2)sc2cc(S(C)(=O)=O)ccc21	15	x	87%	45%	14%	17*
Cc1ccc(C(=O)Sc2cccccc2=O)cc1	135*	0%	2.9µM*	4.1µM*	-12%	78*
Cc1nn(-c2ccccc2)nc1C(=O)Nc1nnc(C(F)(F)F)s1	-3	1%	-12%	0%	-1%	-2
CC1(C)Cc2c(ccc3ccccc23)/C(=C/C(=O)N2CCCCC2)N1	-13	u	u	10µM*	-6%	-5
CC(C)N1CCN(Cc2cnc(N3CCCC3)s2)CC1CCO (centres undefined)	-7	-4%	9.3µM*	8%	1%	-3
